Compounds with a hit are over-represented: about 12% of the library has one in this group of screens.
G9a inh: G9a (human) methyltransferase inhibition | actives 8.8% (n = 350,000) | Q96KQ7 | G9a H3K9 monomethylation, AlphaScreen, 2 h | AID 504332 | Potency, µM (highest dose often 102 µM), for the others: top-dose activity, negative = inhibition, actives largely listed as inhibitors; further: on the % scale 0 is the no-effect control and ±100 the full control effect; nearly all actives have a fitted effect of over 75% in size
Target sequence (Q96KQ7 913-1193 limits assumed): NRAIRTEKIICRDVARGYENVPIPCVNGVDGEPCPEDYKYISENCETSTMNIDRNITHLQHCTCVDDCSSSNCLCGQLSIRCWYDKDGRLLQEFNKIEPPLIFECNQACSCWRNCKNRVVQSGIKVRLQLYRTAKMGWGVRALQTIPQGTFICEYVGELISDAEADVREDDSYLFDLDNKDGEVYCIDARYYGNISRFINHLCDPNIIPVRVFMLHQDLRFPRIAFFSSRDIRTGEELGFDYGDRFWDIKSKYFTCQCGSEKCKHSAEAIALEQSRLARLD
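Signal arises when biotinylated H3K9 peptide, once monomethylated, bridges streptavidin donor and antibody-captured acceptor beads. Enzyme at 20 nM was preincubated 15 min with test compounds; peptide 500 nM and SAM 20 uM then reacted for 2 h.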
HP1b binding inh: inhibitors of HP1-beta chromodomain binding to methylated histone tails | AlphaScreen HP1-beta / biotin-H3K9me3 peptide binding | Potency, µM (titrated, usually from 114 µM), without a hit: at the highest dose activity change, negative = inhibition, actives largely listed as inhibitors | actives 0.56% (n = 390,000) | AID 540317; further: nearly all actives have a fitted effect of over 70% in size
Target sequence (P83916 whole entry, looked up): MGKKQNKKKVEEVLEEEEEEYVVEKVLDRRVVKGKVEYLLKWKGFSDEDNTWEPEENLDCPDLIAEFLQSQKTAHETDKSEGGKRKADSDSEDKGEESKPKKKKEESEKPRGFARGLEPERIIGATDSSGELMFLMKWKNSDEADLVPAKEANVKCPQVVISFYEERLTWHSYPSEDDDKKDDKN
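HP1-beta protein (50 nM final) preincubated 30 min at room temperature with biotinylated H3(1-18)K9me3 peptide (50 nM) in PBS pH 7.4, 0.01% Tween-20, then compound added for 30 min. AlphaScreen streptavidin donor/nickel chelate acceptor beads (10 ug/mL final), 30 min dark, luminescence read.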
Sfp inh: Sfp phosphopantetheinyl transferase inhibition | Q9F4F7 | Biochemical Sfp PPTase activity, qHTS | Potency, µM, without a hit: largest response in the series, negative = inhibition, actives largely listed as inhibitors | actives 3.5% (n = 310,000);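 further: the enzyme is Sfp with the accession as filed and its product quenches rhodamine fluorescence; 0% = enzyme reaction without inhibitor and -100% = no enzyme wells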
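After 15 min at room temperature with compound, 15 nM Sfp received 5 uM rhodamine-CoA plus 12.5 uM BHQ-2-ybbR (50 mM Hepes pH 7.6, 10 mM MgCl2). Rate came from the fluorescence difference over 30 min, ex 525/em 598 nm.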
PLK1 PBD block: PLK1 (human) polo-box domain binding inhibition | P53350 | Plk1 PBD binding of FITC phosphopeptide, fluorescence polarization | Potency, µM, for the others: max response, negative = inhibition, actives largely listed as inhibitors | actives 2.8% (n = 360,000); further: series mostly up to about 57 µM; on the % scale 0 is the no-effect control and ±100 the full control effect; nearly all actives have a fitted effect of over 65% in size
JMJD2A Tudor: blocks the human JMJD2A Tudor domain; O75164; AlphaScreen JMJD2A-Tudor / H3K4me3 peptide binding; Potency, µM (titrated, usually from 114 µM), for inactives: at the top dose activity change, negative = inhibition, usual class: inhibitors; actives 4.4% (n = 390,000); further: on the % scale 0 is the no-effect control and ±100 the full control effect; nearly all actives have a fitted effect of over 50% in size
BAZ2B block: blocks human BAZ2B | AlphaScreen BAZ2B-H3K14Ac peptide displacement | Potency, µM (top dose mostly 114 µM), inactives show at the highest dose activity change, negative = inhibition, hits mostly inhibitors | actives 4.4% (n = 360,000) | AID 504333; further: on the % scale 0 is the no-effect control and ±100 the full control effect; nearly all actives have a fitted effect of over 60% in size
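In this displacement format the biotinylated H3(5-23) peptide acetylated at Lys14 serves as ligand at 50 nM, with BAZ2B at 50 nM in PBS pH 7.4 containing 0.01% Tween-20. Donor and acceptor beads are 10 ug/mL final.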
Active calls of the source: *; [ ] = another dose, or the depositor's remark. The call rests on the fitted dose curve; in most records, active means well fitted curve in the direction sought with a large enough effect; inconclusive means small, poorly fitted or top-dose-only effect, or another doubt; inactive means no such curve, though single readings can be large; an effect the other way counts as inactive or inconclusive. Potency means the concentration at half of the fitted maximal effect.

Results for Cc1cc(C)n(-c2nnc(NC34CC5CC(CC(C5)C3)C4)nn2)n1 ?
G9a inh: 22µM*; HP1b binding inh: inconclusive; Sfp inh: 3%; PLK1 PBD block: inconclusive; JMJD2A Tudor: 25µM*; BAZ2B block: 32µM*

Results for COc1ccc(-c2ccc(CCC(=O)O)n2Cc2ccco2)cc1 ?
HP1b binding inh: -4%; Sfp inh: inconclusive; PLK1 PBD block: -9%; JMJD2A Tudor: -30%; BAZ2B block: inconclusive

How did Cc1oc(-c2ccc3c(c2)OCCO3)cc1C(=O)NC(CCC(=O)O)C(=O)O (stereo not given) do in these assays?
G9a inh: inconclusive; HP1b binding inh: 46%; Sfp inh: 18µM*; PLK1 PBD block: -4%; JMJD2A Tudor: -11%; BAZ2B block: inconclusive

What do the screens show for `Cc1ccc(F)cc1NC(=O)CCc1c(C)nn(-c2ccc(N3CCCCC3)nn2)c1C`?
G9a inh: 4%; HP1b binding inh: 61%; Sfp inh: 3%; PLK1 PBD block: -2%; JMJD2A Tudor: -26%; BAZ2B block: -15%

How did CC(=O)c1c(C)[nH]c(C(=O)OCC(=O)NCc2cccs2)c1C do in these assays?
G9a inh: 8%[12.7 µM]; HP1b binding inh: 10%; PLK1 PBD block: -2%; JMJD2A Tudor: -19%; BAZ2B block: -25%

Results for O=C(N/C(=C/c1cccc([N+](=O)[O-])c1)C(=O)N1CCOCC1)c1ccc(Br)cc1 ?
HP1b binding inh: 7%; Sfp inh: 9%; PLK1 PBD block: -3%; JMJD2A Tudor: -7%; BAZ2B block: -6%

How did Cc1cc(O)c(/C=N/OCc2ccc(Cl)cc2Cl)c(=O)o1 do in these assays?
G9a inh: 20µM*; HP1b binding inh: 10%; Sfp inh: -2%; PLK1 PBD block: inconclusive; JMJD2A Tudor: inconclusive; BAZ2B block: 1%

Results for Cc1ccc(NC(=O)CSc2nc(N)cc(=O)[nH]2)cc1S(=O)(=O)N1CCCCC1 ?
HP1b binding inh: 30%[57 µM]; PLK1 PBD block: -5%; JMJD2A Tudor: -12%

How did CNC(=O)C1CCC(Cn2c(=O)c3sccc3n(CC(=O)NCc3ccc(F)cc3)c2=O)CC1 (stereo not given) do in these assays?
G9a inh: 8%[59 µM]; HP1b binding inh: 63%; JMJD2A Tudor: 3%; BAZ2B block: 1%

How did O=C(Oc1ccc(-c2cnc3ccccc3n2)cc1)c1cccc([N+](=O)[O-])c1 do in these assays?
G9a inh: 8.9µM*; HP1b binding inh: 11%; Sfp inh: -11%; PLK1 PBD block: -6%; JMJD2A Tudor: -15%; BAZ2B block: 7%

What do the screens show for `S=c1[nH]c(-c2ccccc2)cn1/N=C/c1cccc2ccccc12`?
G9a inh: -43%; HP1b binding inh: -21%; Sfp inh: -11%; PLK1 PBD block: -8%; JMJD2A Tudor: inconclusive; BAZ2B block: inconclusive

How did CC(C)(C)OC(=O)n1cc(CCO)c2ccccc21 do in these assays?
G9a inh: 11%[0.501 µM]; HP1b binding inh: 35%; PLK1 PBD block: 4%; JMJD2A Tudor: -15%; BAZ2B block: 1%

What do the screens show for `Nc1nc(N)c(N=Nc2ccc(S(N)(=O)=O)cc2)c(=O)[nH]1`?
G9a inh: 35%[0.501 µM]; HP1b binding inh: 44%; Sfp inh: -10%; PLK1 PBD block: -1%; JMJD2A Tudor: -10%; BAZ2B block: inconclusive

What do the screens show for `COc1cccc(C2NC(=O)NC(C)=C2C(=O)Nc2ccc(C)cc2)c1OC` (stereo not given)?
G9a inh: -1%[59 µM]; HP1b binding inh: 34%; Sfp inh: -3%; PLK1 PBD block: 3%; JMJD2A Tudor: -1%

What do the screens show for `Cc1ccc(NC(=O)C2CCN(c3nc4ccccc4[nH]3)CC2)cc1Cl`?
G9a inh: 7%[59 µM]; HP1b binding inh: 11%[57 µM]; JMJD2A Tudor: -27%; BAZ2B block: -11%

What do the screens show for `C=CCC1NCCc2c(Br)cccc21` (stereo not given)?
G9a inh: 22µM*; HP1b binding inh: 31%; Sfp inh: 25%; PLK1 PBD block: -12%; JMJD2A Tudor: -20%; BAZ2B block: -21%

Results for COc1cc(NS(=O)(=O)c2ccc(NC(=O)/C(=C\c3ccccc3OC)NC(=O)c3ccccc3)cc2)nc(OC)n1 ?
G9a inh: 20µM*; HP1b binding inh: 27%; Sfp inh: 10%; PLK1 PBD block: -12%; JMJD2A Tudor: -30%; BAZ2B block: -3%

How did Cc1cc(-c2ccc(S(=O)(=O)Nc3cccc(Cl)c3C)cc2)on1 do in these assays?
G9a inh: -6%[59 µM]; HP1b binding inh: 12%; JMJD2A Tudor: -10%; BAZ2B block: 0%

What do the screens show for `C=CCOc1ccc(-c2nc3c(c(=O)[nH]c(=O)n3CCCC)n2C)cc1OC`?
G9a inh: 17%[59 µM]; HP1b binding inh: -29%; Sfp inh: 8%; PLK1 PBD block: 21µM*; JMJD2A Tudor: 32µM*; BAZ2B block: -10%

How did CCSC[C@H](NC(=O)[C@H](C)NC(=O)[C@@H](N)Cc1ccc(O)cc1)C(=O)N[C@@H](CC(=O)O)C(=O)N[C@H](C(=O)N[C@@H](C)C(=O)N[C@H](C(=O)N[C@@H](CSCC)C(=O)N[C@H](C(=O)N[C@H](C(=O)N[C@@H](Cc1cnc[nH]1)C(=O)N[C@@H](CCCNC(=N)N)C(=O)N[C@@H](CC(C)C)C(=O)N[C@@H](C)C(=O)NCC(=O)N[C@@H](CC(C)C)C(=O)N[C@@H](CC(C)C)C(=O)N[C@@H](CO)C(=O)N[C@@H](CCCNC(=N)N)C(=O)N[C@@H](CO)C(=O)NCC(=O)NCC(=O)N[C@H](C(=O)N[C@H](C(=O)N[C@@H](CCCCN)C(=O)N[C@@H](CC(N)=O)C(=O)N[C@@H](CC(N)=O)C(=O)N[C@@H](Cc1ccccc1)C(=O)N[C@H](C(=O)N1CCC[C@H]1C(=O)N[C@H](C(=O)N[C@@H](CC(N)=O)C(=O)N[C@H](C(=O)NCC(=O)N[C@@H](CO)C(=O)N[C@@H](CCCCN)C(=O)N[C@@H](C)C(=O)N[C@@H](Cc1ccccc1)C(N)=O)C(C)C)[C@@H](C)O)C(C)C)C(C)C)C(C)C)[C@@H](C)O)C(C)C)[C@@H](C)O)[C@@H](C)O do in these assays?
Sfp inh: 10%

What do the screens show for `c1ccc(-c2csc(Nc3ccc4c(c3)OCCO4)n2)cc1`?
G9a inh: 11µM*; HP1b binding inh: -52%; Sfp inh: inconclusive; PLK1 PBD block: 0%; JMJD2A Tudor: 71µM*; BAZ2B block: 50µM*

Results for CC1CCCN(S(=O)(=O)c2ccc(NC(=O)CNC3CCCC3)cc2)C1 (stereo not given) ?
G9a inh: 40µM*; HP1b binding inh: 24%[57 µM]; Sfp inh: 7%; PLK1 PBD block: -14%; JMJD2A Tudor: -10%; BAZ2B block: -3%

Results for COc1ccccc1N1CCN(C2CCN(S(=O)(=O)c3ccc4ccccc4c3)CC2)CC1 ?
G9a inh: 45µM*; HP1b binding inh: inconclusive; Sfp inh: 1%; PLK1 PBD block: 3%; JMJD2A Tudor: inconclusive; BAZ2B block: inconclusive

Results for Cc1cc2c(s1)c1cnn(Cc3ccc(F)cc3Cl)c(=O)c1n2C ?
JMJD2A Tudor: -24%

What do the screens show for `Cc1oc2ccc(O)c(CN3CCOCC3)c2c1C(=O)c1ccc(Cl)cc1`?
G9a inh: inconclusive; HP1b binding inh: 3%; Sfp inh: 17%; PLK1 PBD block: 3%; JMJD2A Tudor: -13%; BAZ2B block: -39%

How did Cc1ccc(Cn2cc(/C=N/Nc3ccc([N+](=O)[O-])cn3)c3ccccc32)cc1 do in these assays?
G9a inh: 50µM*; HP1b binding inh: 4%; Sfp inh: -8%; PLK1 PBD block: 0%; JMJD2A Tudor: -22%; BAZ2B block: -21%

Results for CC(OC(=O)c1cccc(-n2cnnn2)c1)C(=O)Nc1ccc(F)c(F)c1F (stereo not given) ?
HP1b binding inh: 58%; PLK1 PBD block: 0%; JMJD2A Tudor: 7%
